# Measurements published in publication PMC11006913.
# Where a chain is given by its changes, count along the chain named.
# What was measured:
# Test in all cases: PBM; 200 nM protein, PBS
# Conditions in all cases: dsDNA, one strand shown
# [1] = molecular target: SHOX (Homo sapiens, UniProt O15266 103-189)
# [2] = molecular target: HOXC9 (Homo sapiens, UniProt P31274 178-260, K195R)
# [3] = molecular target: HOXC9 (Homo sapiens, UniProt P31274 178-260)
# [4] = molecular target: SHOX (Homo sapiens, UniProt O15266 103-189, R173C)
# [5] = molecular target: HOXC9 (Homo sapiens, UniProt P31274 178-260, R193K)
# [6] = molecular target: HOXC9 (Homo sapiens, UniProt P31274 178-260, R222W)
# [7] = molecular target: CRX (Homo sapiens, UniProt O43186 26-111)
# [8] = molecular target: CRX (Homo sapiens, UniProt O43186 26-111, E42D)
# [9] = molecular target: PITX2 (Homo sapiens, UniProt Q99697 72-157)
# [10] = molecular target: CRX (Homo sapiens, UniProt O43186 26-111, R41L)
# [11] = molecular target: HOXB9 (Homo sapiens, UniProt P17482 171-250, T197M)
# [12] = molecular target: HOXC10 (Homo sapiens, UniProt Q9NYD6 254-340)
# [13] = molecular target: HOXB9 (Homo sapiens, UniProt P17482 171-250)
# [14] = molecular target: HOXC10 (Homo sapiens, UniProt Q9NYD6 254-340, K271E)
# [15] = molecular target: HOXB9 (Homo sapiens, UniProt P17482 171-250, R186Q)
# [16] = molecular target: HOXA4 (Homo sapiens, UniProt Q00056 201-287, W262R)
# [17] = molecular target: HOXA4 (Homo sapiens, UniProt Q00056 201-287, R217L)
# [18] = molecular target: HOXA4 (Homo sapiens, UniProt Q00056 201-287)
# [19] = molecular target: HOXA4 (Homo sapiens, UniProt Q00056 201-287, W262F)
# [20] = molecular target: T1, VENTX (Homo sapiens, UniProt O95231 78-163, R121Q)
# T1 sequence: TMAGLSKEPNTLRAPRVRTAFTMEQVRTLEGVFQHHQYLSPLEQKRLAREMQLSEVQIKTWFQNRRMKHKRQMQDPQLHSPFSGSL
# [21] = molecular target: T2, VENTX (Homo sapiens, UniProt O95231 78-163)
# T2 sequence: T1 sequence with Q44R
# [22] = molecular target: ALX4 (Homo sapiens, UniProt Q9H161 200-286)
# [23] = molecular target: T3, VENTX (Homo sapiens, UniProt O95231 78-163, Y115F)
# T3 sequence: T1 sequence with Y38F, Q44R
# [24] = molecular target: ALX4 (Homo sapiens, UniProt Q9H161 200-286, Q225E)
# [25] = molecular target: HOXA7 (Homo sapiens, UniProt P31268 116-202)
# [26] = molecular target: HOXA2 (Homo sapiens, UniProt O43364 129-215, R185T)
# [27] = molecular target: ALX3 (Homo sapiens, UniProt O95076 139-225, N203Q)
# [28] = molecular target: HOXD13 (Homo sapiens, UniProt P35453 263-343, T313R)
# [29] = molecular target: HOXA2 (Homo sapiens, UniProt O43364 129-215, R185K)
# [30] = molecular target: HOXD13 (Homo sapiens, UniProt P35453 263-343)
# [31] = molecular target: ALX3 (Homo sapiens, UniProt O95076 139-225)
# [32] = molecular target: VAX1 (Homo sapiens, UniProt Q5SQQ9 86-172)
# [33] = molecular target: ALX3 (Homo sapiens, UniProt O95076 139-225, L168Q)
# [34] = molecular target: HOXD13 (Homo sapiens, UniProt P35453 263-343, T313A)
# [35] = molecular target: ALX3 (Homo sapiens, UniProt O95076 139-225, L168V)
# [36] = molecular target: VAX1 (Homo sapiens, UniProt Q5SQQ9 86-172, T142I)
# [37] = molecular target: HOXA2 (Homo sapiens, UniProt O43364 129-215, Y150S)
# [38] = molecular target: HOXA7 (Homo sapiens, UniProt P31268 116-202, W177C)
# [39] = molecular target: ALX3 (Homo sapiens, UniProt O95076 139-225, N203S)
# [40] = molecular target: HOXA2 (Homo sapiens, UniProt O43364 129-215)
# [41] = molecular target: VAX1 (Homo sapiens, UniProt Q5SQQ9 86-172, K157R)
# Chain of VAX1 (Homo sapiens, UniProt Q5SQQ9 86-172, K157R) (Q5SQQ9 86-172 K157R): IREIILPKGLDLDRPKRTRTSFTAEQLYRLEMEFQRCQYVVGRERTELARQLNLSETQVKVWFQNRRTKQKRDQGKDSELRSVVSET
# Chain of SHOX (Homo sapiens, UniProt O15266 103-189, R173C) (O15266 103-189 R173C): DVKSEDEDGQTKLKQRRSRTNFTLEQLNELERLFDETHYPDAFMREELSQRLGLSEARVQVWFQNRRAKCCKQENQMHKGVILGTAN
# Chain of SHOX (Homo sapiens, UniProt O15266 103-189) (O15266 103-189): as the sequence (O15266 103-189 R173C) above, with C71R counted along it
# Chain of HOXB9 (Homo sapiens, UniProt P17482 171-250, R186Q) (P17482 171-250 R186Q): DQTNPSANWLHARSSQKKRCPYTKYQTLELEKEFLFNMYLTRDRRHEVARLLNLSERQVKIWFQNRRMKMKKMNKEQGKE
# Chain of HOXB9 (Homo sapiens, UniProt P17482 171-250) (P17482 171-250): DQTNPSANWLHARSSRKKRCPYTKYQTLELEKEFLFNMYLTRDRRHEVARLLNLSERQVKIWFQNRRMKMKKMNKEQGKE
# Chain of HOXB9 (Homo sapiens, UniProt P17482 171-250, T197M) (P17482 171-250 T197M): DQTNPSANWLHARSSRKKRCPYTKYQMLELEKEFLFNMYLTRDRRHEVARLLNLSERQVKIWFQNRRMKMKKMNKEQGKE
# Chain of VAX1 (Homo sapiens, UniProt Q5SQQ9 86-172) (Q5SQQ9 86-172): as the sequence (Q5SQQ9 86-172 K157R) above, with R72K counted along it
# Chain of ALX3 (Homo sapiens, UniProt O95076 139-225, N203Q) (O95076 139-225 N203Q): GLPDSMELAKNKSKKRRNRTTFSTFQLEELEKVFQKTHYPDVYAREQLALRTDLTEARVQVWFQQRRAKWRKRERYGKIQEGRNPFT
# Chain of ALX3 (Homo sapiens, UniProt O95076 139-225) (O95076 139-225): as the sequence (O95076 139-225 N203Q) above, with Q65N counted along it
# Chain of VAX1 (Homo sapiens, UniProt Q5SQQ9 86-172, T142I) (Q5SQQ9 86-172 T142I): as the sequence (Q5SQQ9 86-172 K157R) above, with T57I, R72K counted along it
# Chain of HOXA7 (Homo sapiens, UniProt P31268 116-202) (P31268 116-202): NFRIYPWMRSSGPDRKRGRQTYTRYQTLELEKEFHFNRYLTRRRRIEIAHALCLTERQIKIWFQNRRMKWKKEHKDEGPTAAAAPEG
# Chain of HOXA4 (Homo sapiens, UniProt Q00056 201-287, W262F) (Q00056 201-287 W262F): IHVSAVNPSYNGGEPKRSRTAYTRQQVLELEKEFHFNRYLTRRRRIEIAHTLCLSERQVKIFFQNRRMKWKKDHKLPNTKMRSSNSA
# Chain of HOXC9 (Homo sapiens, UniProt P31274 178-260) (P31274 178-260): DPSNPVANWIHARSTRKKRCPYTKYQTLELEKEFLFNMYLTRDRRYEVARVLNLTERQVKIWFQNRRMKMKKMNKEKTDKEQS
# Chain of HOXC9 (Homo sapiens, UniProt P31274 178-260, R222W) (P31274 178-260 R222W): as the sequence (P31274 178-260) above, with R45W counted along it
# Chain of HOXA4 (Homo sapiens, UniProt Q00056 201-287, W262R) (Q00056 201-287 W262R): as the sequence (Q00056 201-287 W262F) above, with F62R counted along it
# Chain of HOXC9 (Homo sapiens, UniProt P31274 178-260, R193K) (P31274 178-260 R193K): as the sequence (P31274 178-260) above, with R16K counted along it
# Chain of CRX (Homo sapiens, UniProt O43186 26-111) (O43186 26-111): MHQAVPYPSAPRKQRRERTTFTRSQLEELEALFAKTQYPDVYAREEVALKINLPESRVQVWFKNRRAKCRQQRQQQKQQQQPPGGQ
# Chain of HOXD13 (Homo sapiens, UniProt P35453 263-343) (P35453 263-343): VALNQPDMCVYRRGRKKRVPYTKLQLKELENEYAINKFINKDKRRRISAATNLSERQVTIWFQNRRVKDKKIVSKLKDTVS
# Chain of CRX (Homo sapiens, UniProt O43186 26-111, E42D) (O43186 26-111 E42D): as the sequence (O43186 26-111) above, with E17D counted along it
# Chain of ALX3 (Homo sapiens, UniProt O95076 139-225, L168Q) (O95076 139-225 L168Q): as the sequence (O95076 139-225 N203Q) above, with L30Q, Q65N counted along it
# Chain of HOXC10 (Homo sapiens, UniProt Q9NYD6 254-340, K271E) (Q9NYD6 254-340 K271E): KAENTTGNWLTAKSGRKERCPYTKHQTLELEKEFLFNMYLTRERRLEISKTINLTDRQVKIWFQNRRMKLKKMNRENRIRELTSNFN
# Chain of HOXA7 (Homo sapiens, UniProt P31268 116-202, W177C) (P31268 116-202 W177C): as the sequence (P31268 116-202) above, with W62C counted along it
# Chain of ALX4 (Homo sapiens, UniProt Q9H161 200-286) (Q9H161 200-286): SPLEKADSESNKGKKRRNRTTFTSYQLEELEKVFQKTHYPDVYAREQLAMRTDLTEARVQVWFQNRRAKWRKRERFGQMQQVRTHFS
# Chain of HOXA2 (Homo sapiens, UniProt O43364 129-215, R185T) (O43364 129-215 R185T): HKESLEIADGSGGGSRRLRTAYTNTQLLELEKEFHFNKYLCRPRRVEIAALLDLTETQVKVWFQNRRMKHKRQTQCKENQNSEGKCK
# Chain of ALX3 (Homo sapiens, UniProt O95076 139-225, L168V) (O95076 139-225 L168V): as the sequence (O95076 139-225 N203Q) above, with L30V, Q65N counted along it
# Chain of HOXA2 (Homo sapiens, UniProt O43364 129-215, Y150S) (O43364 129-215 Y150S): as the sequence (O43364 129-215 R185T) above, with Y22S, T57R counted along it
# Chain of HOXA2 (Homo sapiens, UniProt O43364 129-215, R185K) (O43364 129-215 R185K): as the sequence (O43364 129-215 R185T) above, with T57K counted along it
# Chain of ALX4 (Homo sapiens, UniProt Q9H161 200-286, Q225E) (Q9H161 200-286 Q225E): as the sequence (Q9H161 200-286) above, with Q26E counted along it
# Chain of HOXA4 (Homo sapiens, UniProt Q00056 201-287, R217L) (Q00056 201-287 R217L): as the sequence (Q00056 201-287 W262F) above, with R17L, F62W counted along it
# Chain of HOXA2 (Homo sapiens, UniProt O43364 129-215) (O43364 129-215): as the sequence (O43364 129-215 R185T) above, with T57R counted along it
# Chain of HOXC10 (Homo sapiens, UniProt Q9NYD6 254-340) (Q9NYD6 254-340): as the sequence (Q9NYD6 254-340 K271E) above, with E18K counted along it
# Chain of HOXD13 (Homo sapiens, UniProt P35453 263-343, T313A) (P35453 263-343 T313A): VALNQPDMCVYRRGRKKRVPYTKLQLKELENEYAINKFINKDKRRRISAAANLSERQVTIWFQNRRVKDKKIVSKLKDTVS
# Chain of HOXA4 (Homo sapiens, UniProt Q00056 201-287) (Q00056 201-287): as the sequence (Q00056 201-287 W262F) above, with F62W counted along it
# Chain of CRX (Homo sapiens, UniProt O43186 26-111, R41L) (O43186 26-111 R41L): as the sequence (O43186 26-111) above, with R16L counted along it
# Chain of HOXC9 (Homo sapiens, UniProt P31274 178-260, K195R) (P31274 178-260 K195R): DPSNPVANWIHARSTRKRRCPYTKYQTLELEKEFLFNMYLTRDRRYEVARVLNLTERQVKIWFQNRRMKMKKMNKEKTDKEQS
# Chain of ALX3 (Homo sapiens, UniProt O95076 139-225, N203S) (O95076 139-225 N203S): as the sequence (O95076 139-225 N203Q) above, with Q65S counted along it
# Chain of HOXD13 (Homo sapiens, UniProt P35453 263-343, T313R) (P35453 263-343 T313R): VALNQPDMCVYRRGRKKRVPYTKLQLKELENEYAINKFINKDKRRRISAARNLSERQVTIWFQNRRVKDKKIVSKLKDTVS
sequence,measurement,setting,value
ACGTAATC,binding signal,[1],"8.86 upbm affinity estimate (log intensity, higher = more binding, comparable within an allelic series)"
CCCCCGGG,binding signal,[1],"6.93 upbm affinity estimate (log intensity, higher = more binding, comparable within an allelic series)"
same,binding signal,[2],"9.28 upbm affinity estimate (log intensity, higher = more binding, comparable within an allelic series)"
same,binding signal,[3],"9.39 upbm affinity estimate (log intensity, higher = more binding, comparable within an allelic series)"
same,binding signal,[4],"6.97 upbm affinity estimate (log intensity, higher = more binding, comparable within an allelic series)"
same,binding signal,[5],"9.25 upbm affinity estimate (log intensity, higher = more binding, comparable within an allelic series)"
same,binding signal,[6],"9.53 upbm affinity estimate (log intensity, higher = more binding, comparable within an allelic series)"
AAATATAA,binding signal,[1],"9.24 upbm affinity estimate (log intensity, higher = more binding, comparable within an allelic series)"
GATTAATC,binding signal,[1],"10.2 upbm affinity estimate (log intensity, higher = more binding, comparable within an allelic series)"
same,binding signal,[7],"13.2 upbm affinity estimate (log intensity, higher = more binding, comparable within an allelic series)"
same,binding signal,[8],"13 upbm affinity estimate (log intensity, higher = more binding, comparable within an allelic series)"
same,binding signal,[9],"12.9 upbm affinity estimate (log intensity, higher = more binding, comparable within an allelic series)"
same,binding signal,[10],"12.9 upbm affinity estimate (log intensity, higher = more binding, comparable within an allelic series)"
CGCTGACC,binding signal,[1],"7.27 upbm affinity estimate (log intensity, higher = more binding, comparable within an allelic series)"
same,binding signal,[11],"8.61 upbm affinity estimate (log intensity, higher = more binding, comparable within an allelic series)"
same,binding signal,[12],"10.1 upbm affinity estimate (log intensity, higher = more binding, comparable within an allelic series)"
same,binding signal,[13],"8.64 upbm affinity estimate (log intensity, higher = more binding, comparable within an allelic series)"
same,binding signal,[4],"7.24 upbm affinity estimate (log intensity, higher = more binding, comparable within an allelic series)"
same,binding signal,[14],"10.1 upbm affinity estimate (log intensity, higher = more binding, comparable within an allelic series)"
same,binding signal,[15],"8.66 upbm affinity estimate (log intensity, higher = more binding, comparable within an allelic series)"
CCCCGGGA,binding signal,[1],"7.25 upbm affinity estimate (log intensity, higher = more binding, comparable within an allelic series)"
same,binding signal,[16],"9.71 upbm affinity estimate (log intensity, higher = more binding, comparable within an allelic series)"
same,binding signal,[17],"9.86 upbm affinity estimate (log intensity, higher = more binding, comparable within an allelic series)"
same,binding signal,[4],"7.27 upbm affinity estimate (log intensity, higher = more binding, comparable within an allelic series)"
same,binding signal,[18],"9.8 upbm affinity estimate (log intensity, higher = more binding, comparable within an allelic series)"
same,binding signal,[19],"9.99 upbm affinity estimate (log intensity, higher = more binding, comparable within an allelic series)"
ACAATCAA,binding signal,[1],"8.45 upbm affinity estimate (log intensity, higher = more binding, comparable within an allelic series)"
GCGCCCCC,binding signal,[1],"7.04 upbm affinity estimate (log intensity, higher = more binding, comparable within an allelic series)"
same,binding signal,[20],"8.12 upbm affinity estimate (log intensity, higher = more binding, comparable within an allelic series)"
same,binding signal,[21],"8.12 upbm affinity estimate (log intensity, higher = more binding, comparable within an allelic series)"
same,binding signal,[22],"8.12 upbm affinity estimate (log intensity, higher = more binding, comparable within an allelic series)"
same,binding signal,[23],"8.06 upbm affinity estimate (log intensity, higher = more binding, comparable within an allelic series)"
same,binding signal,[24],"8.14 upbm affinity estimate (log intensity, higher = more binding, comparable within an allelic series)"
same,binding signal,[4],"7.07 upbm affinity estimate (log intensity, higher = more binding, comparable within an allelic series)"
ATTATGCC,binding signal,[1],"9.49 upbm affinity estimate (log intensity, higher = more binding, comparable within an allelic series)"
GCTGATGA,binding signal,[1],"8.21 upbm affinity estimate (log intensity, higher = more binding, comparable within an allelic series)"
ATTCATGA,binding signal,[1],"8.41 upbm affinity estimate (log intensity, higher = more binding, comparable within an allelic series)"
CCCACGGC,binding signal,[1],"6.91 upbm affinity estimate (log intensity, higher = more binding, comparable within an allelic series)"
same,binding signal,[20],"7.88 upbm affinity estimate (log intensity, higher = more binding, comparable within an allelic series)"
same,binding signal,[11],"8.38 upbm affinity estimate (log intensity, higher = more binding, comparable within an allelic series)"
same,binding signal,[21],"7.71 upbm affinity estimate (log intensity, higher = more binding, comparable within an allelic series)"
same,binding signal,[25],"8.48 upbm affinity estimate (log intensity, higher = more binding, comparable within an allelic series)"
same,binding signal,[23],"7.87 upbm affinity estimate (log intensity, higher = more binding, comparable within an allelic series)"
same,binding signal,[26],"7.17 upbm affinity estimate (log intensity, higher = more binding, comparable within an allelic series)"
same,binding signal,[13],"8.1 upbm affinity estimate (log intensity, higher = more binding, comparable within an allelic series)"
same,binding signal,[27],"7.69 upbm affinity estimate (log intensity, higher = more binding, comparable within an allelic series)"
same,binding signal,[28],"9.39 upbm affinity estimate (log intensity, higher = more binding, comparable within an allelic series)"
same,binding signal,[4],"7.08 upbm affinity estimate (log intensity, higher = more binding, comparable within an allelic series)"
same,binding signal,[29],"10 upbm affinity estimate (log intensity, higher = more binding, comparable within an allelic series)"
same,binding signal,[30],"9.4 upbm affinity estimate (log intensity, higher = more binding, comparable within an allelic series)"
same,binding signal,[31],"7.64 upbm affinity estimate (log intensity, higher = more binding, comparable within an allelic series)"
same,binding signal,[32],"6.92 upbm affinity estimate (log intensity, higher = more binding, comparable within an allelic series)"
same,binding signal,[33],"7.79 upbm affinity estimate (log intensity, higher = more binding, comparable within an allelic series)"
same,binding signal,[34],"9.58 upbm affinity estimate (log intensity, higher = more binding, comparable within an allelic series)"
same,binding signal,[15],"8.18 upbm affinity estimate (log intensity, higher = more binding, comparable within an allelic series)"
same,binding signal,[35],"7.77 upbm affinity estimate (log intensity, higher = more binding, comparable within an allelic series)"
same,binding signal,[36],"6.93 upbm affinity estimate (log intensity, higher = more binding, comparable within an allelic series)"
same,binding signal,[37],"10.4 upbm affinity estimate (log intensity, higher = more binding, comparable within an allelic series)"
same,binding signal,[38],"8.45 upbm affinity estimate (log intensity, higher = more binding, comparable within an allelic series)"
same,binding signal,[39],"7.71 upbm affinity estimate (log intensity, higher = more binding, comparable within an allelic series)"
same,binding signal,[40],"7.04 upbm affinity estimate (log intensity, higher = more binding, comparable within an allelic series)"
same,binding signal,[41],"6.78 upbm affinity estimate (log intensity, higher = more binding, comparable within an allelic series)"
